Results published in PubChem BioAssay (NCI).
The panel holds about 83,000 compounds, 20% with a hit somewhere; the sample as a whole holds those more often.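 Single-dose data. Exposure time 48 hours. Values below 10 considered active.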 A number with no mark means an inactive call. The source made the active and inactive calls.

Experiments:
Test in all cases: NCI-60 one-dose screen, 48 h (100 = growth as untreated, 0 = no growth, -100 = all killed)
Details in all cases: 10 µM unless noted
SR leukemia = test system: SR leukemia
RPMI-8226 leukemia = test system: RPMI-8226 leukemia
OVCAR-8 ovarian = test system: OVCAR-8 ovarian
OVCAR-5 ovarian = test system: OVCAR-5 ovarian
OVCAR-4 ovarian = test system: OVCAR-4 ovarian
SK-OV-3 ovarian = test system: SK-OV-3 ovarian
IGROV1 ovarian = test system: IGROV1 ovarian
OVCAR-3 ovarian = test system: OVCAR-3 ovarian
HS 578T breast = test system: HS 578T breast
NCI/ADR-RES ovarian = test system: NCI/ADR-RES ovarian
T-47D breast = test system: T-47D breast
BT-549 breast = test system: BT-549 breast
MDA-MB-435 melanoma = test system: MDA-MB-435 melanoma
SW-620 colon = test system: SW-620 colon
MCF7 breast = test system: MCF7 breast
HCT-116 colon = test system: HCT-116 colon
KM12 colon = test system: KM12 colon
HCC-2998 colon = test system: HCC-2998 colon

SMILES | growth (SR leukemia) | growth (RPMI-8226 leukemia) | growth (OVCAR-8 ovarian) | growth (OVCAR-5 ovarian) | growth (OVCAR-4 ovarian) | growth (SK-OV-3 ovarian) | growth (IGROV1 ovarian) | growth (OVCAR-3 ovarian) | growth (HS 578T breast) | growth (NCI/ADR-RES ovarian) | growth (T-47D breast) | growth (BT-549 breast) | growth (MDA-MB-435 melanoma) | growth (SW-620 colon) | growth (MCF7 breast) | growth (HCT-116 colon) | growth (KM12 colon) | growth (HCC-2998 colon)
Oc1ccccc1-c1nnc(SCc2ccc(O)c3ncccc23)o1 | 43.3% | 13.5% | 26.4% | 68.4% | 35.9% | 19.5% | 53% | 29.7% | 6.2% (active) | 49% | 11.6% | 32.3% | 18.5% | 28.2% | 6.74% (active) | 10.5% | 29.3% | –
COc1ccc(OC)c([C@H]2c3[nH]c4ccccc4c3C[C@H]3C(=O)N(CCCCCCC(=O)NO)CC(=O)N23)c1 | 36.7% | 60.4% | 73.9% | 100% | 80% | 86.2% | 71.6% | 76.3% | 93.5% | 99.5% | 65% | 107% | 85% | 72.5% | 72.2% | – | 91.7% | 99.9%
COc1cc(/C=C/C(=O)c2ccc(NC(=O)COc3cccc4cccnc34)cc2)cc(OC)c1OC | 11.4% | 12.9% | 79.7% | 128% | 84.3% | 118% | 69.4% | 47.9% | 93.8% | 71.7% | 90.2% | 81.7% | 88.3% | 69.8% | 20.6% | – | 85.8% | 112%
Oc1ccc(CSc2nnc(-c3ccccc3)n2-c2ccccc2)c2cccnc12 | 33.6% | 10.9% | 16.8% | 43.7% | 15.8% | 9.62% (active) | 9.4% (active) | 6.38% (active) | 9.17% (active) | 8.58% (active) | 10.1% | 25.2% | 13.9% | 11.6% | 3.8% (active) | 10.8% | 14.1% | –
CC1OC(O[C@@H]2[C@H](O)C(CO)OC(O[C@H]3COC(O[C@H]4CC[C@]5(C)[C@H]6CC[C@]78OC[C@@]9(CCC(C)(C)C[C@H]97)[C@H](O)C[C@@]8(C)[C@]6(C)CC[C@H]5C4(C)C)[C@@H](OC4OC(CO)[C@@H](O)[C@@H](O)[C@@H]4O)[C@@H]3O)[C@H]2OC2OC[C@@H](O)[C@@H](O)[C@@H]2O)[C@@H](O)[C@@H](O)[C@H]1O (some centres undefined) | -51.3% (active) | -46.3% (active) | -69% (active) | -69% (active) | -74.1% (active) | -94.3% (active) | -66.3% (active) | -89.8% (active) | -54.4% (active) | -44.2% (active) | -54.6% (active) | -69.2% (active) | -82.8% (active) | -75.9% (active) | -55.9% (active) | -80.1% (active) | -51.9% (active) | –
O=C(/C=C1\C=CN(CCCCO)c2ccccc21)n1ccc2ccccc21 | 123% | 109% | 97.3% | 102% | 107% | 97.6% | 89.2% | 111% | 98.7% | 105% | 99.6% | 112% | – | 104% | 95.8% | 108% | – | 112%
O=C(CN1C(=O)S/C(=C\c2ccccc2)C1=O)Nc1ccc(C(=O)/C=C/c2cc3ccccc3nc2Cl)cc1 | 42.4% | 26.2% | 81.9% | 99.5% | 41.9% | 82.5% | 80.4% | 85.6% | 96.1% | 88.8% | 54.6% | 60.9% | – | 98% | 26.6% | -64.1% (active) | – | 97.8%
COc1ccc(CCN2C(=O)/C(=C/c3nc(CO)cs3)SC2=S)cc1 | 60.4% | 17.7% | 97.5% | 102% | 91.8% | 97.9% | 91.4% | 54.2% | 106% | 95.7% | 76.4% | 97.1% | 96% | 93.7% | 16% | 59.9% | 17.8% | 107%
Cc1ccc(-n2cc(/C=C/C(=O)c3ccc(S(C)(=O)=O)cc3)c(-c3ccc(S(C)(=O)=O)cc3)n2)cc1 | 44% | 92.3% | 97.5% | 98.3% | 109% | 105% | 69.2% | 75.9% | 103% | 64% | 105% | 91.5% | 31.4% | 64.9% | 64.8% | 53.4% | 59.5% | –
O=C1[C@@H]2Cc3c([nH]c4ccccc34)[C@H](c3c(Cl)cccc3Cl)N2C(=O)CN1C1CCN(Cc2c(F)cccc2F)CC1 | 35.4% | 67.9% | 79.3% | 92.4% | 76.3% | 96.8% | 59.5% | 113% | 44.7% | 85.3% | 94.9% | 80.4% | 85.1% | 72.1% | 40.4% | – | 74.5% | 63.8%
CC(C)C[C@H]1C(=O)O[C@H](C(C)C)C(=O)N(C)[C@@H](C(C)C)C(=O)O[C@H](C(C)C)C(=O)N(C)[C@@H](C(C)C)C(=O)O[C@H](C(C)C)C(=O)N1C | 14.4% | -11.1% (active) | 16% | 17.7% | 18.3% | -9.29% (active) | 37% | 17.6% | 38.2% | -1.7% (active) | 6.43% (active) | 17.6% | 21.9% | 18.2% | 13.8% | – | 16.6% | 23.1%
NNC(=O)c1sc2nc(-c3cnccn3)cc(-c3cccs3)c2c1N | 86.5% | 107% | 93.8% | 99.1% | 74.4% | 92.1% | 89.5% | 84.5% | 119% | 105% | 86.4% | 101% | – | 110% | 84.6% | 99.3% | 92.6% | 100%
CN(c1ccc(Br)cc1)S(=O)(=O)c1ccc(-c2cnc(C3CC3)o2)cc1 | 34.4% | 15.9% | 33.2% | 46.7% | 70.1% | 73.7% | 29.9% | 23.7% | 35.8% | 2.5% (active) | 55.1% | 19.3% | -12.1% (active) | 27.9% | 21.1% | – | 23.2% | 16.4%
C=C1C(=O)O[C@@H]2C[C@@H](C)CCC(=O)[C@](C)(OC(C)=O)C[C@H](OC(=O)/C(C)=C\C)[C@@H]12 | 4.94% (active) | 32.3% | 66.8% | 114% | 81.2% | 94.8% | 89.2% | 34.9% | 101% | 97.2% | 39% | 80.3% | 65.9% | 45.7% | 35.1% | 25.3% | 91.6% | –
O=S(=O)(NCCCNc1nccc(-n2cnc3ccccc32)n1)c1ccc(F)cc1 | 36.8% | 57.7% | 62.5% | 98.6% | 44.2% | 85.1% | 91.8% | 86.7% | 82.4% | 64.3% | 25.5% | 34.9% | 64.6% | 96.2% | 63.7% | 58.7% | 48.9% | 102%
COc1ccc(-c2oc3cc(O)cc(O)c3c(=O)c2OC)cc1O | 11% | 17.4% | 26.8% | 59.8% | 46.2% | 19.2% | 39.8% | -7.51% (active) | 11.2% | 15.4% | 22.6% | 40.3% | -34.3% (active) | 29.6% | 25.8% | 12.4% | 26.2% | –
NCCN1CCN(c2nc(-c3ccccc3)nc3nc(-c4ccccc4)oc23)CC1 | 20.7% | -27.9% (active) | -16.4% (active) | -82.9% (active) | -59.7% (active) | 100% | -71.6% (active) | -78.6% (active) | 100% | -45.3% (active) | -16.2% (active) | 92.5% | -77.6% (active) | -55% (active) | -88.3% (active) | – | -55.4% (active) | -14.4% (active)
